# GPR151 activ: activators of human GPR151, primary screen, cell-based, PathHunter beta-arrestin, luminescence; PathHunter beta-arrestin GPR151 cells; activation, % at 11.2 µM; 650,000 tested, 1% active; AID 1508602, 2020; in the data active = activation above about 4.9%;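 note: 0% = median of compound wells and 100% = cells with positive control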
# MITF primary: MITF inhibitors, primary screen, biochemical, AlphaScreen, human. Microphthalmia-associated transcription factor (Homo sapiens), O75030. AlphaScreen MITF homodimerization, bead proximity signal. inhibition, % at 2.6 µM. 650,000 tested, 0.91% active. AID 1259374, 2018; in the data active = inhibition above about 50%;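 note: 0% = vehicle wells with protein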
# Target sequence (O75030 whole entry, looked up): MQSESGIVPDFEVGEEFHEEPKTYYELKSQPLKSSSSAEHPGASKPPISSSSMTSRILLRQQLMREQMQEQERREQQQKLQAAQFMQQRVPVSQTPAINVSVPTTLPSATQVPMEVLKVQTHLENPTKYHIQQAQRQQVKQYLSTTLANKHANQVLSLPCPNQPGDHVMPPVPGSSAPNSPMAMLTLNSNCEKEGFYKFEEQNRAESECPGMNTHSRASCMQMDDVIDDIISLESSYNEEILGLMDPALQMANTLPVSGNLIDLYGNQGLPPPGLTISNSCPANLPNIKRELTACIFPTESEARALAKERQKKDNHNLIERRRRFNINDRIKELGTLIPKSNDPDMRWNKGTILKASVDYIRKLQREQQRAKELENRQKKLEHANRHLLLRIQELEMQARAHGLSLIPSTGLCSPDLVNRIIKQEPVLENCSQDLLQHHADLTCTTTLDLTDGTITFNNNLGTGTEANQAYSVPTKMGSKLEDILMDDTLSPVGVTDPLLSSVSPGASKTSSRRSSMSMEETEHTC
# FBW7 activator: FBW7 E3 ligase activators, primary screen, biochemical, AlphaScreen, human; AlphaScreen FBW7–phospho-cyclin E peptide binding, activator screen; AID 1259310, 2017; normalized activity (activation), % at 26.1 µM; F-box/WD repeat-containing protein 7 (Homo sapiens), Q969H0; 650,000 tested, 0.13% active; in the data active = normalized activity above about 1.9%;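 note: purified mutant Fbw7 with reduced substrate affinity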
# TEAD-YAP inh: TEAD-YAP interaction inhibition, primary screen, TEAD-YAP interaction inhibitor project, luminescence, HEK-TIYL cells | TEAD-Gal4/YAP UAS-luciferase luminescence | inhibition, % at 9.12 µM | 640,000 tested, 1.4% active | AID 1259422, 2018; in the data active = inhibition above about 32%;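 note: 0% = median of test compound wells and 100% = reference inhibitor wells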
# An asterisk follows results filed as active; . = no result shown; ! = a repeat was not active. This is a sample that favours compounds with a hit; in the whole collection about 3.5% have one here.
SMILES,GPR151 activ,MITF primary,FBW7 activator,TEAD-YAP inh
CC1(C)CN2C(c3ccc(Br)cc3)N2C1 (centres undefined),-1,-2,0,-13
CO[C@@H]1C[C@@H](C[C@H]2CC[C@H](C)[C@H]([C@@H](C)C(=O)O)O2)O[C@]2(O[C@](C)([C@H]3CC[C@@](C)([C@@H]4O[C@@H]([C@H]5O[C@@](O)(CO)[C@H](C)C[C@@H]5C)C[C@@H]4C)O3)C[C@H]2C)[C@@H]1C,-3,12,0,77*
CC(C)c1ccc(NC(=O)CCc2nc(C3=CCN(C)CC3)no2)cc1,2,32,1,-3
CC1(C)C(C(=O)N2CCc3nncn3CC2)C1(C)C,0,7,0,-20
O=c1c(O)c(-c2ccc(O)c(O)c2)oc2c(O)c(O)cc(O)c12,4,57*,0,-18
C[N+](C)(C)CC(=O)Nc1ccc(Br)cc1C(=O)c1ccc(Cl)cc1,0,4,0,1
O=[N+]([O-])c1ccc(Cl)c(C2N3CCCN23)c1 (centres undefined),2,-6,0,-15
O=C(Nc1cccnc1)c1cccn(Cc2ccc(Cl)cc2Cl)c1=O,-2,-4,1,5
O=C(Oc1ccc([N+](=O)[O-])c2cccnc12)c1cccc(S(=O)(=O)N2CCOCC2)c1,1,72*,-1,6
CC(Cc1ccsc1)NC1CCN(c2ccc(C(=O)N3CCOCC3)cc2)CC1 (centres undefined),-1,16,0,3
Fc1ccc(CN2CCC(n3nnc4ccccc43)CC2)cc1,0,7,0,0
Cc1ccccc1CN1CCN(c2ccc(F)cc2)CC1,1,10,0,-2
COc1cc(CN2CCN(Cc3ccccc3)CC2)ccc1O,-2,41,0,0
O=C1NC(=O)C(=Cc2ccc([N+](=O)[O-])o2)C(=O)N1,2,79*,-1,4
COc1cc(Br)c([N+](=O)[O-])cc1[N+](=O)[O-],0,37,0,43*
CCN1CCN(Cc2ccc(OC)c(Br)c2)CC1,0,-7,0,-9
CC(=O)NC1C(OC2OC(CC(O)C3OC(n4ccc(=O)[nH]c4=O)C(O)C3O)C(O)C(O)C2NC(=O)/C=C\CCCCCCCCCC(C)C)OC(CO)C(O)C1O (centres undefined),0,-3,0,64*
CN1C(=O)NC(=O)/C(=C/c2ccc(Br)o2)C1=O,1,71*,0,10
C[C@]12CCCCC1CCC1C2CC[C@@]2(C)C1CC[C@@H]2OC(=O)CCC(=O)O (some centres undefined),1,8,0,6
CN1Cc2c(ccc3c2OCO3)[C@@H]2[C@H]1c1cc3c(cc1C[C@@H]2O)OCO3,0,6,0,62*
O=C(Nc1cccc(C(F)(F)F)c1)c1cc(Cl)ccc1O,-1,4,0,78*
CCOC(=O)C1C2NC(=S)N(c3ccc(Cl)cc3)C1(C)Oc1c(OC)cccc12 (centres undefined),1,26,-1,62*
CN1CCN(Cc2ccc(N(C)C)cc2)CC1,1,-40,0,-6
CCOC(=O)C1C2NC(=S)N(c3ccc(Cl)cc3)C1(C)Oc1ccc(OC)cc12 (centres undefined),-1,19,0,50*
N#CC1=C2SCC(O)(c3ccco3)N2C(=O)CC1c1ccccc1F (centres undefined),2,9,1,41*
SMILES,GPR151 activ,MITF primary,FBW7 activator,TEAD-YAP inh
NC(Cc1cc(O)c(O)cc1O)C(=O)O (centres undefined),0,62*,0,-7
COc1cc(NC(=O)CN2C(=O)C(C)N=C(c3ccccc3)c3ccccc32)cc(OC)c1 (centres undefined),0,5,0,37*
C[n+]1c2ccccc2nc2ccc(NC3CCCCC3N)cc21 (centres undefined),0,20,0,77*
OCCN1CCN(Cc2ccccc2Br)CC1,0,35,0,2
CCOc1cc(CN2CCN(CCO)CC2)ccc1OC,-1,8,1,5
O=C1C(=O)c2ccccc2-c2ccccc21,1,16,-1,99*
CCC(C)(C)n1nnnc1CN1CCC(n2nnc3cc(F)ccc32)CC1,0,8,0,9
CCOC(=O)C1=C(C)NC(C)=C2C(=O)Oc3ccccc3C12 (centres undefined),1,-3,0,0
COc1ccc(OCC(=O)N2CCN(C3CCCCC3C)CC2)cc1 (centres undefined),-3,29,0,-8
C[C@H]1CCC/C=C/C2C[C@H](O)C[C@H]2[C@H](O)/C=C/C(=O)O1 (some centres undefined),2,3,2.1*,.
O=C1NC(=S)N(c2cccc(F)c2)C(=O)/C1=C/c1ccc(Br)o1,-1,84*,0,4
O=C1NC(=O)C(=Cc2cc(Cl)ccc2OCc2ccc(C(=O)O)cc2)C(=O)N1,1,5,-1,0
CCN1/C(=C/C=C/c2oc3ccc(-c4ccccc4)cc3[n+]2CC)Oc2ccc(-c3ccccc3)cc21 (tested in a mixture with another compound),1,-35,0,82*
COC(=O)Nc1nc2ccccc2[nH]1,-3,-11,0,35*
C#CCOc1ccccc1/C=C/[N+](=O)[O-],-2,2,0,46*
C=CCOc1ccc(/C=C(\C)[N+](=O)[O-])cc1OC,0,3,0,42*
CCCCNS(=O)(=O)c1ccc(OCC(=O)N2CCN(C)CC2)cc1,1,12,0,6
O=C(O)CCn1cc(C=C2C(=O)NC(=S)NC2=O)c(-c2cccc(Cl)c2)n1,0,1,0,10
COc1cccc(CN2CCN(c3ccc(F)cc3)CC2)c1,0,43,0,8
C[C@]12CC[C@H](O)C[C@H]1CC[C@@H]1[C@@H]2CC[C@]2(C)[C@@H](C3=CC(=O)OC3)CC[C@]12O,1,3,0,.
CCN(CC)C(=O)c1ccc(NC(=O)CN2CCCCC2)cc1,-1,12,0,-3
O=c1c2ccccc2nc(/C=C/c2ccc(O)cc2)n1-c1ccc(Br)cc1,0,-1,0,-6
FC(F)(F)C1(C(F)(F)F)NC2C(Cl)CC1C2Cl (centres undefined),0,7,0,1
CN1CC=C(c2noc(CCC(=O)Nc3cccc(Cl)c3)n2)CC1,-1,36,1.9*,11
CCP(=O)(CC)Nc1cccc(C(F)(F)F)c1,1,8,0,8
COc1ccc(O)c(CN2CCN(Cc3ccccc3Cl)CC2)c1,-1,51*,0,-3
Cc1c(O)c(O)cc2c1CC=C1[C@@]2(C)CC[C@@]2(C)C3C[C@](C)(C(=O)O)CC[C@]3(C)CC[C@]12C (some centres undefined),-1,-3,0,56*
CCOC(=O)C1=C(C)OC(N)=C(C#N)C12C(=O)Nc1ccc(Br)cc12 (centres undefined),1,4,0,0

# Screening results: PubChem BioAssay, The Scripps Research Institute Molecular Screening Center
